Laboratory results reported in PubChem BioAssay AID493216 (National Center for Advancing Translational Sciences (NCATS), 2011).
The source made the active and inactive calls. Calls follow the shape of the full dose curve.

These compounds were tested against Polyunsaturated fatty acid lipoxygenase ALOX12 (Homo sapiens) (UniProt P18054) (assay: Inhibitors of 12-hLO (12-human lipoxygenase): Cuvette-Based Hit Assay for Validation of Followup Compounds). Conditions: purified 12-hLO, cuvette absorbance 234 nm.
Chain of Polyunsaturated fatty acid lipoxygenase ALOX12 (Homo sapiens) (P18054 whole entry, looked up): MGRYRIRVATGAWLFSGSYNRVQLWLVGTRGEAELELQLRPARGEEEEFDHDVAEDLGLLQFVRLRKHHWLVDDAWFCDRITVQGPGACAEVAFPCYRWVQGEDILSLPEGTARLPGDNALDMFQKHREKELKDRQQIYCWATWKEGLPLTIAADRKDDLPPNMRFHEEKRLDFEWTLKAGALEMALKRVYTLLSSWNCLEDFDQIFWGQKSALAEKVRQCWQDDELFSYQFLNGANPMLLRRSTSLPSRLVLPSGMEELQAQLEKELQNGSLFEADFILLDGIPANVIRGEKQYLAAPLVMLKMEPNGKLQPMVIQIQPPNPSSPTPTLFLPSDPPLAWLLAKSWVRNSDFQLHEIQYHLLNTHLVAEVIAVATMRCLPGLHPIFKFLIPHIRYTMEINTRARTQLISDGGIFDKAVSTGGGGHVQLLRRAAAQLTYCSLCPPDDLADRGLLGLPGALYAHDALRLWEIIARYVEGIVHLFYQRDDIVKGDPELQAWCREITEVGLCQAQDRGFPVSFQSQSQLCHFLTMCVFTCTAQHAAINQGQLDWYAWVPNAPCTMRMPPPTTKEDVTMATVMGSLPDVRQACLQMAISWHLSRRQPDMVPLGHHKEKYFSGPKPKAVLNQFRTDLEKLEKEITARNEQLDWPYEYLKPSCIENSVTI
Outline: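 Rate of product formation by 12-hLO tracked by 234 nm absorbance to completion, substrate 10 uM arachidonic acid, pH 8.0 HEPES with 0.01% Triton X-100. Enzyme 50-200 nM; typically five inhibitor concentrations give IC50.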

Potency, active:
CCOC(=O)Cc1cc(=O)n(-c2nc3ccccc3s2)[nH]1 22.4 µM
COc1cc(CNc2ccc(N3CCCC3)cc2)ccc1OCc1ccccc1 25 µM
Cc1ccc(C(=O)Nc2nnc(-c3ccco3)o2)cc1 6.52 µM
c1ccc(-c2nc(NCc3cccnc3)c3oc4ccccc4c3n2)cc1 14 µM
O=C(Nc1nnc(-c2ccc(Cl)cc2)o1)c1ccccc1Br 18.3 µM
Cc1oc2c(O)c(O)ccc2c(=O)c1-c1cnn(-c2ccccc2)c1 15.5 µM
CCc1cc(-c2n[nH]c(C)c2Oc2ccc(C(C)C)cc2)c(O)cc1O 20.2 µM
Cc1nc(N)sc1-c1csc(N(C)c2ccc(O)cc2)n1 15.6 µM
O=C(/C=C/c1ccc(O)c(O)c1)c1ccc(S(=O)(=O)N2CCCCCC2)cc1 27.2 µM
CC1=NN(c2ccc(Cl)cc2)C(=O)C1C(c1ccccc1O)c1c(C)[nH]n(-c2ccc(Cl)cc2)c1=O (stereo unspecified) 18.9 µM
Cc1ccc(C(=O)Nc2nnc(-c3ccco3)o2)cc1C 15.7 µM
